Measurements as given in PubChem BioAssay (Tox21).
Records with an inconclusive call do not appear. Calls of active or inactive are those of the source. Calls come from the whole dose curve; as a rule, active = well fitted curve in the direction sought with a large enough effect in the repeat runs; inconclusive = weak or mixed curves; inactive = no such curve, though single readings can be large; an effect the other way counts as inactive or inconclusive.

Assays:
[1] = qHTS RealTime-Glo MT Cell Viability Assay in HEK293 cells - 16 hour (AID 1224872); note: top concentration of the series differs between compounds; nearly all actives have a fitted effect of over 50% in size
Summary of the method: (§1)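 Viability tracked continuously by luminescence as live cells reduce a prosubstrate for NanoLuc; HEK293 cells preincubated 5 h, compound-treated at 37 C, and read at 0, 8, 16, 24, 32 and 40 h.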

[2] = qHTS RealTime-Glo MT Cell Viability Assay in HepG2 cells - 8 hour (AID 1224873); note: nearly all actives have a fitted effect of over 55% in size
Summary of the method: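 Real-time viability: cells seeded at 600 per well together with NanoLuc and cell-permeant prosubstrate, compounds added after 5 h incubation. Luminescence tracked at 0, 8, 16, 24, 32 and 40 h of exposure.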

[3] = qHTS RealTime-Glo MT Cell Viability Assay in HEK293 cells - 40 hour (AID 1224874); details: RealTime-Glo luminescence; max response: stronger effect = lower value; note: nearly all actives have a fitted effect of over 50% in size
Summary of the method: (§2)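 600 cells/well were plated with the nonlytic NanoLuc/prosubstrate reagent, pre-incubated 5 h, then given 23 nL of compound in DMSO. Incubation at 37 C for 40 h, with luminescence from viable-cell-reduced substrate read repeatedly from 0 h.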

[4] = A CellTox Green Cytotoxicity Assay to monitor cytotoxicity in HEK293 cells - 24 hour (AID 1224875); note: series mostly up to about 77 µM; nearly all actives have a fitted effect of over 45% in size
Summary of the method: (§3)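 HEK293 cells, 600/well, were preincubated 5 hours and then exposed to compounds at 37 C for up to 40 hours. A cell-impermeant cyanine dye staining dead-cell DNA was read by fluorescence at 0, 8, 16, 24, 32 and 40 h time points.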

[5] = A CellTox Green Cytotoxicity Assay to monitor cytotoxicity in HepG2 cells - 16 hour (AID 1224876); note: nearly all actives have a fitted effect of over 45% in size
Summary of the method: (§4)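 HepG2 cells, 600/well, preincubated 5 h with CellTox Green dye, then exposed to Tox21 compounds in DMSO at 37 C for up to 40 h. Dead-cell DNA fluorescence read at the indicated time point.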

[6] = qHTS RealTime-Glo MT Cell Viability Assay in HepG2 cells - 32 hour (AID 1224877); note: nearly all actives have a fitted effect of over 55% in size
Summary of the method: (§5)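 Viability was tracked continuously by NanoLuc luminescence from prosubstrate reduced by living HepG2 cells, at successive time points over 40 h of compound exposure. Cells with reagent were preincubated 5 h at 37 °C before compound addition.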

[7] = A CellTox Green Cytotoxicity Assay to monitor cytotoxicity in HepG2 cells - 24 hour (AID 1224878); note: nearly all actives have a fitted effect of over 45% in size
Summary of the method: as §4

[8] = A CellTox Green Cytotoxicity Assay to monitor cytotoxicity in HepG2 cells - 40 hour (AID 1224879); note: nearly all actives have a fitted effect of over 40% in size
Summary of the method: as §4

[9] = qHTS RealTime-Glo MT Cell Viability Assay in HEK293 cells - 0 hour (AID 1224880); note: top concentration of the series differs between compounds; nearly all actives have a fitted effect of over 45% in size
Summary of the method: as §2

[10] = A CellTox Green Cytotoxicity Assay to monitor cytotoxicity in HEK293 cells - 32 hour (AID 1224881); note: nearly all actives have a fitted effect of over 40% in size
Summary of the method: as §3

[11] = A CellTox Green Cytotoxicity Assay to monitor cytotoxicity in HepG2 cells - 0 hour (AID 1224882); note: nearly all actives have a fitted effect of over 35% in size
Summary of the method: as §4

[12] = A CellTox Green Cytotoxicity Assay to monitor cytotoxicity in HepG2 cells - 32 hour (AID 1224883); note: nearly all actives have a fitted effect of over 50% in size
Summary of the method: as §4

[13] = A CellTox Green Cytotoxicity Assay to monitor cytotoxicity in HEK293 cells - 8 hour (AID 1224884); note: nearly all actives have a fitted effect of over 35% in size
Summary of the method: as §3

[14] = qHTS RealTime-Glo MT Cell Viability Assay in HepG2 cells - 16 hour (AID 1224885); note: nearly all actives have a fitted effect of over 50% in size
Summary of the method: as §5

[15] = qHTS RealTime-Glo MT Cell Viability Assay in HEK293 cells - 24 hour (AID 1224886)
Summary of the method: as §1

[16] = qHTS RealTime-Glo MT Cell Viability Assay in HEK293 cells - 8 hour (AID 1224887)
Summary of the method: as §2

[17] = A CellTox Green Cytotoxicity Assay to monitor cytotoxicity in HEK293 cells - 16 hour (AID 1224888); note: nearly all actives have a fitted effect of over 35% in size
Summary of the method: as §3

[18] = qHTS RealTime-Glo MT Cell Viability Assay in HepG2 cells - 0 hour (AID 1224889); note: nearly all actives have a fitted effect of over 50% in size
Summary of the method: as §5

[19] = A CellTox Green Cytotoxicity Assay to monitor cytotoxicity in HepG2 cells - 8 hour (AID 1224890); note: nearly all actives have a fitted effect of over 45% in size
Summary of the method: as §4

[20] = qHTS assay to identify small molecule antagonists of the estrogen receptor alpha (ER-alpha) signaling pathway using the BG1 cell line in the presence of 0.1 nM 17-beta-estradiol - cell viability counter screen (AID 1259241); note: nearly all actives have a fitted effect of over 40% in size
Summary of the method: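 In this screen, hormone-deprived VM7Luc4E2 cells were seeded at 4,000 per well, dosed with compound and 0.1 nM estradiol final, and incubated 22 hr at 37C and 5% CO2; fluorogenic live-cell protease signal reported viability.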
% is set by controls: 0 for no effect and ±100 for the full control effect.

Cc1cccc(N(C)C)c1
inactive: Potency [1] | Potency [2] | max response [3] 7.91% | Potency [4] | Potency [5] | Potency [6] | Potency [7] | Potency [8] | Potency [9] | Potency [10] | Potency [11] | Potency [12] | Potency [13] | Potency [14] | Potency [15] | Potency [16] | Potency [17] | Potency [18] | Potency [19] | Potency [20]

CCCCCCCCCCCCCOP(=O)(O)O
inactive: Potency [1] | Potency [2] | max response [3] -0.341% | Potency [4] | Potency [5] | Potency [6] | Potency [7] | Potency [8] | Potency [9] | Potency [10] | Potency [11] | Potency [12] | Potency [13] | Potency [14] | Potency [15] | Potency [16] | Potency [17] | Potency [18] | Potency [20]

CCCCCCCCCCCC(=O)N(CC)CC
inactive: Potency [1] | Potency [2] | max response [3] -24.4% | Potency [4] | Potency [5] | Potency [6] | Potency [7] | Potency [8] | Potency [9] | Potency [10] | Potency [11] | Potency [12] | Potency [13] | Potency [14] | Potency [15] | Potency [16] | Potency [17] | Potency [18] | Potency [19] | Potency [20]

CCc1ccc(C)nc1
inactive: Potency [1] | Potency [2] | max response [3] -9.25% | Potency [4] | Potency [5] | Potency [6] | Potency [7] | Potency [8] | Potency [9] | Potency [10] | Potency [11] | Potency [12] | Potency [13] | Potency [14] | Potency [15] | Potency [16] | Potency [17] | Potency [18] | Potency [19] | Potency [20]

Cc1cn[nH]c1
inactive: Potency [1] | Potency [2] | max response [3] 7.93% | Potency [4] | Potency [5] | Potency [6] | Potency [7] | Potency [8] | Potency [9] | Potency [10] | Potency [11] | Potency [12] | Potency [13] | Potency [14] | Potency [15] | Potency [16] | Potency [17] | Potency [18] | Potency [19] | Potency [20]

COC(=O)NCCC[Si](OC)(OC)OC
inactive: Potency [1] | Potency [2] | max response [3] 15.5% | Potency [4] | Potency [5] | Potency [6] | Potency [7] | Potency [8] | Potency [9] | Potency [10] | Potency [11] | Potency [12] | Potency [13] | Potency [14] | Potency [15] | Potency [16] | Potency [17] | Potency [18] | Potency [19] | Potency [20]

C=CC/C=C/C/C=C/C/C=C/C
inactive: Potency [1] | Potency [2] | max response [3] 0% | Potency [4] | Potency [5] | Potency [6] | Potency [7] | Potency [8] | Potency [9] | Potency [10] | Potency [11] | Potency [12] | Potency [13] | Potency [14] | Potency [15] | Potency [16] | Potency [17] | Potency [18] | Potency [19] | Potency [20]

O=S(=O)(O)c1cc(S(=O)(=O)O)c2ccc3c(S(=O)(=O)O)cc(S(=O)(=O)O)c4ccc1c2c43
inactive: activity change, negative = cytotoxicity [1] 1.53% [at 15.8 µM] | viability change, negative = cytotoxic [2] 0.921% [at 15.8 µM] | max response [3] 2.05% | activity change [4] -0.396% [at 15.8 µM, stronger effect = higher value] | cytotoxicity increase [5] -4.69% [at 15.8 µM] | activity change, negative = cytotoxic [6] 5.28% [at 15.8 µM] | cytotoxicity [7] -8.46% [at 15.8 µM] | cytotoxicity increase [8] -11.4% [at 15.8 µM] | activity change, negative = cytotoxicity [9] 3.1% [at 15.8 µM] | cytotoxicity increase [10] -1.7% [at 15.8 µM] | cytotoxicity [11] -2.2% [at 15.8 µM] | cytotoxicity increase [12] -9.89% [at 15.8 µM] | cytotoxicity increase [13] -7.26% [at 15.8 µM] | activity change, negative = cytotoxic [14] 2.01% [at 15.8 µM] | activity change, negative = cytotoxicity [15] 1.56% [at 15.8 µM] | activity change, negative = cytotoxicity [16] -2.93% [at 15.8 µM] | activity change [17] -3.56% [at 15.8 µM, stronger effect = higher value] | activity change, negative = cytotoxicity [18] 4.18% [at 15.8 µM] | cytotoxicity increase [19] 7.21% [at 15.8 µM] | activity change, negative = cytotoxicity [20] -2.07% [at 19 µM]

Cc1cccc(C)n1
inactive: Potency [1] | Potency [2] | max response [3] -0.971% | Potency [4] | Potency [5] | Potency [6] | Potency [7] | Potency [8] | Potency [9] | Potency [10] | Potency [11] | Potency [12] | Potency [13] | Potency [14] | Potency [15] | Potency [16] | Potency [17] | Potency [18] | Potency [19] | Potency [20]

CC(C)=CCCC(C)CCOC(=O)C(C)C (stereo not drawn)
inactive: Potency [1] | Potency [2] | max response [3] 12.8% | Potency [4] | Potency [5] | Potency [6] | Potency [7] | Potency [8] | Potency [9] | Potency [10] | Potency [11] | Potency [12] | Potency [13] | Potency [14] | Potency [15] | Potency [16] | Potency [17] | Potency [18] | Potency [19] | Potency [20]

CC(C)c1ccccc1N
inactive: Potency [1] | Potency [2] | max response [3] 0.54% | Potency [4] | Potency [5] | Potency [6] | Potency [7] | Potency [8] | Potency [9] | Potency [10] | Potency [11] | Potency [12] | Potency [13] | Potency [14] | Potency [15] | Potency [16] | Potency [17] | Potency [18] | Potency [19] | Potency [20]

c1ccc2c(c1)CCC2
inactive: Potency [1] | Potency [2] | max response [3] 5.18% | Potency [4] | Potency [5] | Potency [6] | Potency [7] | Potency [8] | Potency [9] | Potency [10] | Potency [11] | Potency [12] | Potency [13] | Potency [14] | Potency [15] | Potency [16] | Potency [17] | Potency [18] | Potency [20]
